# Screens (PubChem BioAssay)
# TLR9-MyD88 block: blocks human TLR9 binding to MyD88; Q9NR96+Q99836; CHO BLA complementation TLR9-MyD88, CCF4 FRET ratio; inhibition, % at 4.98 µM; actives 0.21% (n = 340,000); AID 504734;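 active = inhibition above the mean over all tested compounds plus 3 SD, cut at about 21% in these data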;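 note: 0% = DMSO only wells and 100% = clavulanate BLA inhibitor control wells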
# LANA-H2B inh: blocks KSHV LANA binding to histone H2A/H2B; inhibition, % (concentration not given with the values); actives 0.6% (n = 320,000); AID 2629; Q9QR71; cell-free LANA-H2A/H2B peptide, fluorescence polarization; in the data active = inhibition mostly above about 10%, no sharp cut-off; inactive = mostly below about 6.7%
# Rtt109 Vps75: blocks Candida albicans Rtt109/Vps75 acetyltransferase activity | purified Rtt109/Vps75, ThioGlo CoA-SH fluorescence, 4 h | actives 0.16% (n = 330,000) | AID 540336 | inhibition, % at 34.9 µM | Q5AAJ8;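 active = inhibition of at least 50% in every replicate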
# HTR2A ag: activates the mouse 5-HT2A serotonin receptor; activation, % at 7.6 µM; actives 0.66% (n = 360,000); P35363; CHO-K1 mHTR2A beta-arrestin complementation, luminescence; percent of 30 µM serotonin response;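 active = activation above a run cutoff, the mean activation of all tested compounds plus 3 SD, cut at about 14% in these data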;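 note: 0% = plate median of compound wells and 100% = 30 µM serotonin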
# TLR4 MyD88 comp: inhibitors of human TLR4-MyD88 binding | O00206+Q99836 | HeLa CL3-4 TLR4/MyD88 BLA complementation, FRET ratio | inhibition, % at 8.4 µM | actives 0.18% (n = 200,000); in the data active = inhibition above about 25%;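 note: 0% = vehicle and 100% = reference inhibitor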
# NOD2-RIPK2 inh: inhibitors of human NOD2-RIPK2 interaction; O43353; actives 0.38% (n = 360,000); inhibition, % at 4.98 µM; CHO BLA complementation NOD2-RIPK2, CCF4 ratio; in the data active = inhibition above about 21%;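 note: 0% = vehicle only and 100% = reference blocker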
# OPRM1 ag: OPRM1 agonism in mouse HTR2A counterscreen; activation, % at 9.3 µM; actives 5.3% (n = 2,300); U2OS OPRM1 beta-arrestin PathHunter, luminescence; DMSO 0%, DAMGO 9.3 µM 100%; shares compounds with HTR2A ag;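 active = mean activation above the mean of DMSO-only wells plus 3 SD, cut at about 0.5% in these data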
# HTR2A ag conf: mouse HTR2A agonism confirmed | shares compounds with HTR2A ag | CHO-K1 PathHunter beta-arrestin recruitment, luminescence; DMSO 0%, 30 µM serotonin 100% | activation, % at 7.6 µM | actives 19% (n = 2,300) | AID 624381;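 active = mean activation across triplicates above the hit threshold derived in the original primary screen, cut at about 15% in these data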
# Starred values were filed as active, the others as inactive; · = no result given. Compounds with a hit are over-represented: about 1.8% of the library has one in this group of screens.
SMILES,TLR9-MyD88 block,LANA-H2B inh,Rtt109 Vps75,HTR2A ag,TLR4 MyD88 comp,NOD2-RIPK2 inh,OPRM1 ag,HTR2A ag conf
Nc1nc(CN2CCN(c3ccccc3)CC2)nc(N2CCCc3ccccc32)n1,-5,3,4,28*,13,1,0,71*
O=C(NC(=S)Nc1ccccn1)c1cccc([N+](=O)[O-])c1,-2,-2,-5,27*,·,6,-1,-4
CCC(c1nnnn1C(C)(C)C)N1CCN(C/C=C/c2ccccc2)CC1 (stereo unspecified),·,·,·,15*,·,-11,0,38*
CCCn1c(N)cc(=O)n(CCC)c1=O,3,0,-5,16*,2,9,-1,-5
COC(=O)[C@]1(C)CCC[C@@]2(C)C3CC[C@@]4(C)C[C@]3(CCC21)CC(=O)N4 (stereo partly specified),-4,-1,-8,4,·,8,·,·
CC(=O)c1ccc(C(=O)Nc2nnc(-c3ccc(Cl)cc3)o2)cc1,-5,0,-6,24*,·,-2,0,-2
CC1CCCN(C2(O)C(=O)Nc3ccc([N+](=O)[O-])cc32)C1 (stereo unspecified),0,2,·,17*,·,-7,-1,-2
Cc1nc2cc(C(=O)N3c4ccccc4CC3C)ccc2s1 (stereo unspecified),-9,2,-2,9,7,-11,·,·
CCCCCOC(=O)C1=C(C)Nc2nnnn2C1c1ccccc1Cl (stereo unspecified),6,-1,5,19*,-29,9,0.5*,2
COc1cc(C(=O)NCc2nnc(SCC(=O)NC3CCCC3)o2)cc(OC)c1OC,9,3,8,8,·,-1,·,·
O=C1c2ccccc2C(c2nnnn2Cc2ccccc2)N1Cc1cccc(F)c1 (stereo unspecified),·,·,·,-6,·,-1,·,·
COc1ccc(/C=N/NC(=O)CCN2CCN(c3ccccc3)CC2)c(OC)c1OC,-5,-2,6,8,0,-10,·,·
Cc1csc(=O)n1CC(=O)OCc1nnc(-c2ccccc2)o1,2,4,-3,21*,·,6,0,-1
CC(C)c1ccc(N(CC(=O)NCc2cccnc2)S(=O)(=O)c2ccccc2)cc1,3,2,-10,0,·,-6,·,·
N#CC(c1ccc(F)cc1)c1ccc(C(=O)c2ccc(F)cc2)cc1 (stereo unspecified),-3,3,16,14*,-1,-9,0,-6
CC(C)(C)N(Cc1ccc2c(c1)OCO2)C(=O)/C=C\S(=O)c1ccccc1 (stereo unspecified),-8,·,9,19*,·,11,-1,2
O=[N+]([O-])c1c(NCCO)cc(N2CCCCCC2)c2nonc12,-2,5,9,-4,·,-7,·,·
CCOC(=O)C1CCCN(C(=O)c2cc(-c3ccc(C)cc3)on2)C1 (stereo unspecified),0,-4,3,1,-8,-1,·,·
COc1ccccc1-n1c(=O)c2c3c(sc2n2c(SC(C)C)nnc12)CCC3,1,-2,-1,16*,4,-11,-1,4
O=C(O)CCc1ccc(-c2ccc(Cl)cc2)o1,-15,4,30,1,7,5,·,·
O=[N+]([O-])c1ccc(NN=Cc2ccccc2O)nc1,15,·,6,-23,·,19,·,·
